Many of the other results were omitted from the sample, so hits are more common in it than they were.
aSyn UTR act: Activators working through SNCA 5'UTR binding (MLPCN) | alpha-synuclein 5'UTR reporter, activators screen | activity score, % (tested at 7.5 µM), hits read low | 300,000 compounds, 7.1% hits | AID 1814; in the data active = activity score below about -60%
The depositor's hits bear a star.

SMILES | aSyn UTR act
CCC(C)NC(=O)c1cc(CC(C)C)on1 (stereo unspecified) | -68*
O=C(c1ccc(-c2cccc(C(F)(F)F)c2)o1)N1CCOCC1 | -71*
Cn1c(-c2ccc3ccccc3n2)[n+](C)c2ccccc21 | -65*
CC(=O)N1CCc2cc(N=NC3=C(O)CC(C)(C)CC3=O)ccc21 | -95*
Nc1ccc(-c2nc3ncccc3o2)c(O)c1 | -176*
COC(=O)c1c(C)[nH]c(O)c1C=Nc1ccc(C(C)C)cc1 | -71*
C=CCN=Cc1sc2ccc(OCC)cc2c1O | -115*
Cc1ccc(/C=N/NC(=O)c2ccco2)cc1 | -94*
O=C(/C=C\Nc1ccc2c(c1)OCO2)c1ccc2c(c1)OCO2 | -175*
Cc1ccc(C2=NN3C(C(=O)c4ccccc4)Oc4ccccc4C3C2)cc1 (stereo unspecified) | -146*
CC(C)(C)n1nc2c(c1NC(=O)c1cc([N+](=O)[O-])ccc1Cl)CS(=O)(=O)C2 | -95*
CCCCNc1c(-c2ccc(SC3CCCCC3)cc2)nc2ccccn12 | -83*
O=C(NCCc1ccccc1)c1cccc([N+](=O)[O-])c1 | -77*
Nc1c(C(=O)NCCc2ccccc2)nnn1Cc1ccccc1 | -75*
COc1ccc(NC(=O)c2cccnn2)cc1 | -97*
O=C(c1ccccc1)N1CCN(c2ncnc3c(-c4ccccc4)nsc23)CC1 | -125*
COc1ccc(CN2CCn3ncc(C(=O)Nc4ccccc4)c3C2=O)cc1 | -86*
CCOC(=O)c1sc(NC(=O)CSc2nccn2C)nc1C | -112*
O=C(Nc1ccc(-c2nc3cccnc3s2)cc1)C1CCCO1 (stereo unspecified) | 87
O=c1c2ccccc2nnn1COc1ccc(F)cc1Cl | -118*
Cc1cc(C(=O)Nc2nc3ccc(Cl)cc3s2)nn1C | -128*
Cc1cccc(NC(=O)Nc2ccc(Br)cc2)n1 | -127*
CCc1cc(C=NC2CCCCC2)c(O)s1 | -174*
O=C(Nc1nc(-c2cccc(Br)c2)cs1)Oc1ccccc1 | -101*
N/C(=N\OC(=O)Cc1ccccc1)c1ccc(Br)cc1 | -80*
SMILES | aSyn UTR act
Cc1nc(NC(=O)c2cnccn2)ccc1Br | -101*
O=S(=O)(c1cccc(-c2nnc(SCc3nc4ccccc4s3)o2)c1)N1CCOCC1 | -187*
CC(=O)c1cccc(NC(=O)c2cnn(-c3ccccc3)c2C)c1 | -181*
CC1(C)CC(=O)c2sc(NC(=O)C3COc4ccccc4O3)nc2C1 (stereo unspecified) | -101*
CCc1ccc(OCC(=O)N2CCc3ccccc32)cc1 | -190*
CCc1cc2cc(C(=O)Nc3ccc(F)cc3)sc2s1 | -150*
Cc1cc(-c2sccc2Br)nc(-n2cccc2)n1 | -87*
O=C(CSCc1ccccc1Cl)Nc1ccc2c(c1)OCCO2 | -152*
Cc1csc2nc(NC(=O)c3ccccc3)sc(=O)c12 | -97*
O=C(Nc1c(Cl)cccc1Cl)c1ccc(-c2ccccc2)cc1 | -66*
COc1ccc(N(Cc2cc3ccccc3[nH]c2=O)S(=O)(=O)c2ccc(OC)cc2)cc1 | -64*
COc1cc(C=O)ccc1OCc1ccc(Cl)nc1 | -106*
COc1ccc(S(=O)(=O)Nc2ccccc2OC)cc1NC(=O)c1cc2ccccc2oc1=O | -159*
COC(=O)c1ccc(NC(=O)CSc2ccccc2)cc1 | -129*
O=C(CCSc1ccccc1)N1CCOCC1 | -89*
CCCCNC(=O)N(C)c1nc2ccccc2s1 | -133*
Cc1cccc(-c2nsc(SCC(=O)Nc3ccc4c(c3)OCO4)n2)c1 | -96*
Cc1csc(SCC(=O)c2c(N)n(C)c(=O)n(C)c2=O)n1 | -118*
C/C(=N\NC(=O)C1CC1)c1ccc(NC(=O)c2ccc(Br)o2)cc1 | -110*
O=C(NNC(=S)Nc1cccc(Cl)c1)c1ccccc1 | -104*
Cc1cccc(NC(=O)C2C3CCCCC32)c1 (stereo unspecified) | -117*
Cc1nnc2sc(-c3ccc(N(C)C)cc3)nn2c1=O | -76*
COC(=O)c1cccc(NC(=O)NC(=O)c2ccccc2Cl)c1 | 95
Cc1c(-c2nc(N)nc(Nc3ccccc3F)n2)oc2ccccc12 | -178*
COc1cc(NC(C)=O)ccc1NC(=O)c1cc2ccccc2o1 | -83*
SMILES | aSyn UTR act
COc1ccc(C2CC(c3ccc4ccccc4c3)=NN2C(=O)COC(=O)C2CCC(=O)N2)cc1 (stereo unspecified) | -152*
COc1ccc(C(=O)Nc2cnc3ccccn3c2=O)cc1 | -169*
COc1ccc(C2CC2C(=O)c2ccccn2)cc1 (stereo unspecified) | -73*
Cc1cc(N(C)/N=C/c2ccccc2)nc(-c2ccccc2O)n1 | -119*
CCC(=O)Nc1cc(-c2cc3ccccc3oc2=O)ccc1OC | -98*
CC(=O)Nc1cccc(NC(=O)c2ccc(COc3ccccc3)cc2)c1 | -142*
O=C(Nc1nc2ccc(F)cc2s1)c1ccc(N2CCCC2=O)cc1 | -155*
COc1cc(OC)cc(-c2nnc(SCc3c(F)cccc3Cl)o2)c1 | -101*
O=C(Nc1nnc(Cc2ccccc2)s1)c1ccco1 | -95*
N#Cc1ccc(-c2cccnc2)nc1SCC(=O)Nc1sc2c(c1C#N)CCC2 | -88*
CN(C)c1ccc(-c2nnc(SCC3CCCO3)n2C)cc1 (stereo unspecified) | -89*
OCCCCCN=c1cc(-c2ccccc2)oc2ccc(Cl)cc12 | -747*
COc1ccccc1OCC(=O)Nc1ccc2c(c1)OCO2 | -96*
O=C(c1ccco1)N1CCN(c2ccc(N3CCCCC3)nn2)CC1 | -133*
COc1ccc(C(=O)NNC(=O)c2ccccn2)cc1 | 79
COc1ccc(C2CC(c3cccs3)=Nc3ccccc3S2)cc1 (stereo unspecified) | -163*
c1ccc(-c2nc(-c3ccco3)cs2)nc1 | -183*
CCN(CC)C(NC(=O)c1ccccc1)C(=O)c1ccccc1 (stereo unspecified) | -69*
COc1ccc(C(=O)NCCn2ccc3ccccc32)cc1 | -131*
COc1ccccc1CNc1ccc2c(c1)CCC2 | -82*
CC(C)C(=O)Nc1ccc(NC(=O)c2ccccc2Cl)nc1 | -115*
O=C(Nc1ccccc1)Nc1cccc2nsnc12 | -272*
O=C(/C=C/c1c(F)cccc1Cl)c1ccc(O)cc1 | -115*
O=C1c2ccccc2NC(c2ccccc2Cl)N1N=C1CCCCCC1 (stereo unspecified) | -179*
Cc1ccc(NC(=O)NC(=S)NC(=O)c2ccccc2)cc1 | -125*
SMILES | aSyn UTR act
Cn1cc(Cl)c(C(=O)Nc2nc3ccc(Cl)cc3s2)n1 | -197*
Cc1ccc(C(=O)NCC(=O)Nc2cc(C)ccn2)cc1 | -66*
Cc1ccc(-c2nc(-c3ccncc3)no2)cc1Cl | -99*
Nc1ccccc1SCC(=O)Nc1ccc2c(c1)OCCO2 | -89*
Cc1cc2nc(-c3ccc(SCC(=O)Nc4ccc(S(=O)(=O)N5CCCC5)cc4)nc3)[nH]c2cc1C | -147*
COc1ccc(NC(=O)CCC(=O)Nc2ccc3nc(N4CCOCC4)cc(C)c3c2)c(OC)c1 | -94*
Cc1cc2nc(-c3ccc(SCc4ccccc4C#N)nc3)[nH]c2cc1C | -78*
CCCC(=O)N=C1SC2CS(=O)(=O)CC2N1c1ccc(-c2nc3ccc(C)cc3s2)cc1 (stereo unspecified) | -132*
Cc1ccc(-c2cc(=O)c3cc(Cl)ccc3[nH]2)cc1 | -92*
O=C(/C=C\c1ccco1)Nc1nc(-c2ccccc2)cs1 | -121*
O=C1OC(/C(=C\Nc2cc(Cl)ccc2O)[N+](=O)[O-])c2ccccc21 (stereo unspecified) | -102*
COC(=O)c1cnc(Oc2ccc(NC(=O)NC(=O)c3ccccc3Cl)cc2)cc1C(F)(F)F | -63*
O=C(CCCCN1CCCCC1)c1ccc2c(c1)Cc1ccccc1-2 | -65*

Assay outcomes: PubChem BioAssay, Broad Institute
